Screening results as filed in PubChem.
Dicer processing = inhibitors of Dicer pre-microRNA processing, primary screen, biochemical, cat-ELCCA, chemiluminescence. Endoribonuclease Dicer (Homo sapiens), Q9UPY3. cat-ELCCA pre-miR-21 Dicer processing; active compounds read high. z-score at 25 µM. 6% of 47,000 active. AID 1347074, 2019; in the data active = z-score above about 3, passing the limit was not always enough;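 note: plate controls were vehicle for no effect and no enzyme for full effect; higher signal means more uncleaved substrate so more Dicer inhibition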
The depositor's hits bear a star; ! = not active in a repeat. Only a selection was taken, and hits are over-represented in it overall.

SMILES	Dicer processing
CC1(C)CC(=O)C2=C(C1)NC1=C(C(=O)CC(C)(C)C1)C2c1cccc(O)c1	1.1
CC(C)c1ccc(C(=O)CC2(O)C(=O)Nc3ccccc32)cc1 (centres undefined)	-1.4
CCOc1ccc(CNc2ncc(-c3ccc(Br)cc3)n2C)cc1	0.91
Cc1cc(CN=C(N)NC(N)=S)c(C)cc1CN=C(N)NC(N)=S	-7.7
C/C(=N\NC(=S)Nc1ccc(C(C)C)cc1)c1ccco1	3*
Cc1c(/C=C/c2ccnc(SCC(=O)Nc3ccccc3)n2)sc2ccccc12	2.2
Cc1ccc(Nc2ncnc3ccccc23)c(C)c1	-0.49
O=C(c1cnc2ccccn12)C(F)(F)Sc1ccccc1	-0.53
CC(=O)N1CCN(CCn2c(C)c3c(=O)n(-c4nc5ccccc5s4)[nH]c3cc2=O)CC1	-0.51
CC(=O)Nc1ccc2nc(-c3ccc(-c4nc5ccc(NC(C)=O)cc5[nH]4)cc3)[nH]c2c1	-1
CCOC(=O)c1c(NC(=S)N2CCCc3ccccc32)sc2c1CCN(C(=O)OCC)C2	-2.6
CCOC(=O)CSc1nc2c(c(=O)[nH]1)C1(CCCCC1)Cc1ccccc1-2	-0.76
COCCCNC(=S)NNC(=S)Nc1ccccc1	3.6*
Brc1ccc2c(c1)CN(C1CCCCC1)CO2	1.5
CSc1ncc(S(=O)(=O)Cc2cccs2)c(N)n1	0.02
CC(CC(=O)O)S(=O)(=O)c1ccc(Cl)cc1 (centres undefined)	-0.16
COc1ccc(Nc2nc(-c3sc(C)nc3C)cs2)cc1	0.54
CCOC(=O)c1cnc2cc(-c3ccco3)[nH]n2c1=O	2.6
CC(C)c1ccc(NC2(C(N)=O)CCCCC2)cc1	-0.27
Cc1ccc(S(=O)(=O)On2nnc3ccccc32)cc1	-0.52
O=C(Nc1ccc2oc(-c3ccccc3F)nc2c1)c1ccc([N+](=O)[O-])o1	32
COc1ccc(CCN2C(=O)c3cccc4c(Sc5ccccn5)ccc(c34)C2=O)cc1OC	0.87
O=C(Oc1ccc2c(=O)c(-c3ccc(Cl)cc3)c(C(F)(F)F)oc2c1)N1CCOCC1	4*
O=c1c2c(nc(NCCCO)n1-c1ccccc1)-c1ccccc1CC21CCCCC1	4.3*
S=C(Nc1ccc(Cl)cc1)SCc1c(Cl)cccc1Cl	0.19
SMILES	Dicer processing
COCc1cc(C)nc2sc(C(=O)N3CCCC3)c(N)c12	3.9*
Cc1ccc(N2C(=O)C3C4C=CC(CC4)C3C2=O)c(Br)c1 (centres undefined)	1.3
Nc1ncc(-c2nnnn2-c2ccc(F)cc2)c(C(F)(F)F)n1	1.8
O=C(c1cc(-c2ccccc2)nc2ccccc12)N1CCOCC1	1.5
CCc1cc2c(=O)c(-c3nc4ccccc4n3C)coc2c(CN(C)C)c1O	3.4*
CSCCC(NC(=O)c1ccc(C(F)(F)F)cc1)C(=O)NNS(=O)(=O)c1ccccc1Cl (centres undefined)	0.38
CN(C)c1ccc(C(O)C(=O)c2ccccc2)cc1 (centres undefined)	-0.12
Cn1c(=O)c2c(O)cc(=O)n(C)c2n(C)c1=O	-0.77
CCCc1n(CC)c2ccccc2[n+]1CC(O)COc1ccccc1 (centres undefined)	-0.03
COc1cc(O)ccc1C1Nc2ccccc2-c2cc(C)nn21 (centres undefined)	0.34
c1ccc(CNc2nc(-c3ccccc3)ns2)cc1	-0.46
Cc1ccc(NC(=O)c2cc(-c3ccccc3)n(-c3ccccc3)c2C)cc1	0.45
CCOC(=O)c1sc(SCC(=O)c2ccc(Cl)cc2)nc1C	0.61
Nc1[nH]c(=S)[nH]c(=O)c1C(c1ccccc1Cl)c1c(N)[nH]c(=S)[nH]c1=O	-1.3
COc1cc(C2C(C#N)=C(N)Oc3cc(O)ccc32)ccc1OCc1ccccc1 (centres undefined)	1.8
Cc1cc(C)c2c(n1)sc1c(=O)oc(C)nc12	4.9*
N#CCCN(C(=S)Nc1cccc(C(F)(F)F)c1)C1CCCCC1	-1.1
O=C(O/N=C1\CCc2ccccc21)c1cccc(F)c1	0.02
CCOC(=O)/C(C#N)=C/c1ccccc1	-0.78
CCOC(=O)c1c(CN(C)C)n(C)c2cc(Br)c(O)c(CN(C)C)c12	1.9
N/C(COc1c(Cl)cccc1Cl)=N\O	-0.83
Cc1cc(C)c(S(=O)(=O)N2CCN(Cc3ccc4c(c3)OCO4)CC2)c(C)c1	-1.3
Nc1nc2nc(-c3cccc(Br)c3)cc(C(F)(F)F)n2n1	4.9*
O=C1c2ccccc2-c2cccc(C(=O)N3CCCCC3)c21	-1.2
Cc1ccc(NS(=O)(=O)c2ccc(Cl)cc2)c(N)c1	2.8
SMILES	Dicer processing
Fc1cccc(Cl)c1CO/N=C/c1ccc(Cl)cc1Cl	1.6
CCCC(=O)N(c1ccc2oc(=O)sc2c1)S(=O)(=O)c1ccc(OC)c(OC)c1	4.2*
N/C(=N\OC(=O)c1csnn1)c1ccc(Cl)cc1	2
COc1ccc2c(c1)-c1c(sn(-c3ccccc3OC)c1=S)C(C)(C)N2	6.6*
CCOc1ccc(-c2n[nH]c(C)c2-c2ccccc2)c(O)c1	5.1*
Cc1cc(=O)[nH]c(SCc2cccc(Oc3ccccc3)c2)n1	-0.26
CO[C@H]1/C=C/O[C@@]2(C)Oc3c(C)c(O)c4c(O)c(c5c(nc6cc(C)ccn65)c4c3C2=O)NC(=O)/C(C)=C\C=C\[C@H](C)[C@H](O)[C@@H](C)[C@@H](O)[C@@H](C)[C@H](OC(C)=O)[C@@H]1C	0.32
CC1=C(C(=O)OCc2ccccc2)C(c2cccs2)C2=C(CC(C)(C)CC2=O)N1 (centres undefined)	0.85
COc1ccc(-c2nnc(SCC(=O)OC(C)C)o2)cc1	3.1*
NC(=O)c1c(NC(=O)COc2ccccc2Cl)sc2c1CCCC2	-4.1
CSC(=Nc1ccc(C)cc1)Nc1ccc(C)cc1	0.74
CCOC(=O)c1ccc(N2C(=O)C3ON(c4ccccc4C)C(c4cccs4)C3C2=O)cc1 (centres undefined)	-0.15
Cc1ccc(-n2c(=O)[nH]c3c(oc4nc(-c5ccccc5)cc(-c5ccccc5)c43)c2=O)cc1	2.2
Cc1cccc(C)c1NC(=O)NCc1ccccc1	2
CSC(N)=Nc1ccc(Cl)cc1	3*!
O=C1NN(c2ccccc2)C(=S)Nc2ccccc21	-0.28
COc1cc(OC)cc(C2C(C#N)=C(N)Oc3n[nH]c(C)c32)c1 (centres undefined)	-4.2
Cc1cc(C)c(NC(=S)NN)c(C)c1	1.8
COC(=O)c1cc(O)c(C(=O)OC)s1	-1
CCCC(=O)Nc1sc2c(c1C(=O)OC)CCC2	0.71
COC(=O)c1ccc(CN(C)C)o1	5.8*
O=C(Nc1cc(-c2ccccc2)nn1-c1ccccc1)c1ccccc1Cl	-1
COC(=O)Cc1ccc2oc3cc(OC)ccc3c(=O)c2c1	0.22
CSC(SC)=C(C#N)C(=O)c1ccoc1C	0.84
O=C1CC(Nc2ccc(Oc3ccccc3)cc2)C(=O)N1c1ccc(Cl)cc1 (centres undefined)	0.04
Cc1ccc(N2CC(O)=C(c3nc4ccccc4c(=O)[nH]3)C2=N)c(C)c1	-0.23
CCOCC(=O)Nc1cc(C)on1	3.1*
COc1cccc(C2=NN3C(C2)c2cc(Br)ccc2OC3c2ccncc2)c1 (centres undefined)	6.7*
